The record followed here is paper PMC5540273 (PLoS ONE, 2017).

pKd: −log10 of the molar value.

The term pKd denotes the negative decadic logarithm of the Kd, by convention in mol/L. A high value points to a low Kd.
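Note: kd values determined as follow-up on hits from a single-replicate KINOMEscan panel screen.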

The test system of the test is T1, RSK4(Kin.Dom.2-C-terminal).
T1 construct: gene RPS6KA6
Consider `CCc1nc(-c2cccc(C)c2)c(-c2ccncc2)s1`, for which the pKd is 6.92.

With `Nc1nc(-c2ccccc2F)c(-c2ccnc3ccccc23)s1` [GW560459], the pKd is 7.55.

Turning to `OCCCNc1nccc(-c2c(-c3cccc(C(F)(F)F)c3)nn3cc(C(F)(F)F)ccc23)n1` [GW630813], the negative logarithm of the Kd (pKd) is 5.57.
